LmPK inhibitor – blocks Leishmania mexicana pyruvate kinase activity | 290,000 tested, 0.37% active | Q27686 | purified LmPK, Kinase-Glo ATP luminescence, 1 h | Potency, µM (titrated, usually from 57.5 µM), usual class: inhibitors
Target sequence (Q27686 whole entry, looked up): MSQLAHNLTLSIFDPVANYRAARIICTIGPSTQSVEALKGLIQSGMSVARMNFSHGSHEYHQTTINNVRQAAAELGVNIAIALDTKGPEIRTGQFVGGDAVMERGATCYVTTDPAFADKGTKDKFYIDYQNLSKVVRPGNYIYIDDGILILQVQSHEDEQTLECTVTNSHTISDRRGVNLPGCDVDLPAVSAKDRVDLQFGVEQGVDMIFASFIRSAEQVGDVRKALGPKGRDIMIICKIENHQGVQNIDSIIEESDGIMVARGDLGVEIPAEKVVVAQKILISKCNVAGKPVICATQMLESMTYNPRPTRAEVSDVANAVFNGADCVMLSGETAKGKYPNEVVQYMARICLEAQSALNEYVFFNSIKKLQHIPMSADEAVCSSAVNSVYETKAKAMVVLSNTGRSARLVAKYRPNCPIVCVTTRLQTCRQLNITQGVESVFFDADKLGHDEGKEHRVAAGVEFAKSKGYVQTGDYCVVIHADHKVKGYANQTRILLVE
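Pyruvate kinase activity monitored as ATP production (luciferase luminescence). Conditions: 0.1 nM enzyme, 0.5 mM PEP, 0.1 mM ADP, 1 h, RT; normalized against uninhibited and no-enzyme wells.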
Giardia FBPA inh – blocks Giardia fructose-bisphosphate aldolase activity; A8B2U2; purified Giardia FBPA; Potency, µM (titrated, usually from 59.6 µM), usual class: inhibitors; 290,000 tested, 0.71% active; note: nearly all actives have a fitted effect of over 55% in size
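Giardia FBPA (40 nM reagent) was preincubated 10 min at RT with compound (up to 57.5 uM final), then substrate plus GAPDH/TPI/NAD/arsenate coupling system with diaphorase/resazurin was added; resorufin fluorescence (525/598 nm) was read after 20 min.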
Tb PYK inh – T. brucei pyruvate kinase inhibition | Q57TT1 | AID 624173 | Potency, µM (titrated, usually from 76.8 µM), most hits filed as inhibitors | 410,000 tested, 0.12% active | TbPYK enzyme, Kinase-Glo Plus ATP luminescence, 45 min; note: nearly all actives have a fitted effect of over 50% in size
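Quantitative HTS: titrated library compounds versus trypanosomal pyruvate kinase in TEA buffer (pH 7.2) containing KCl, MgCl2, BSA and Tween-20. Reactions were initiated with ADP, 130 uM final. Kinase-Glo Plus luminescence was read after 45 min at RT.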
Cycloheximide cs – counter-screen hit for Shiga toxin inhibitors, cycloheximide; cell reporter, cycloheximide protein synthesis inhibition counterscreen; max response, %; 300,000 tested, 12% active; in the data active = max response mostly above about 13%, no sharp cut-off; inactive = mostly below about 14%; note: read at 38.3 µM for the half of the compounds with a filed dose
RE007 growth inh – less growth of the S. pombe RE007 Vpr strain. S. pombe RE007 Vpr strain, BacTiter-Glo ATP luminescence, 24 h. Potency, µM (highest dose often 92.2 µM), actives largely listed as inhibitors. 360,000 tested, 0.21% active; active = well fitted falling curve with a large enough effect; inconclusive = small, poorly fitted or top-dose-only effect; inactive = no such curve, though single readings can be large or run the other way; note: nearly all actives have a fitted effect of over 50% in size
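Fission yeast strain RE007, carrying one chromosomally integrated HIV-1 vpr copy, was seeded at OD 0.01 in PMG+AL medium with 23 nL pinned compound. After 24 h at 30 °C and 99% humidity, viability was read by BacTiter-Glo luminescence.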
Shiga inhibitor – Shiga toxin inhibition; Vero cells, Shiga toxin protein synthesis inhibition reporter; inhibition, % at 38.7 µM; 290,000 tested, 9.2% active; in the data active = inhibition mostly above about 28%, no sharp cut-off; inactive = mostly below about 43%
Each line names hits and unclear results; the compound was inactive in the other large screens; ! = a repeat was not active. Many of the other results were omitted from the sample, so hits are more common in it than they were. Unless noted, calls come from the whole dose curve; as a rule, active = well fitted curve in the direction sought with a large enough effect; inconclusive = small, poorly fitted or top-dose-only effect, or another doubt; inactive = no such curve, though single readings can be large; an effect the other way counts as inactive or inconclusive.

CCOC(=O)c1ccc(N2C(=O)CC(N3CCC(C#N)(c4ccccc4)CC3)C2=O)cc1 (configuration not stated)	RE007 growth inh 22µM
O=C(/C=C/c1ccccc1)Nc1ccc(Cl)cn1	Cycloheximide cs 33, Shiga inhibitor 112
Cc1cccc(N2CCN(C(=O)CCCOc3ccccc3)CC2)c1C	Cycloheximide cs 64, Shiga inhibitor 134
Cc1ccn(C(=O)c2ccc(NC(=O)CC(C)C)cc2)n1	Cycloheximide cs 15
O=C(Nc1nc2ccccc2s1)c1c(F)cccc1Cl	Cycloheximide cs 38, Shiga inhibitor 91
Cc1ccc(C(=O)/C=C/c2ccccc2)o1	Cycloheximide cs 40, RE007 growth inh inconclusive
O=C(Nc1cccc2nsnc12)c1ccc2c(c1)OCCO2	LmPK inhibitor inconclusive, Cycloheximide cs 30, Shiga inhibitor 108
CCOC(=S)SCC(=O)Nc1nc(C)c(C)s1	Cycloheximide cs 24, Shiga inhibitor 49
O=c1oc2ccccc2n1CCCCCn1c(=O)oc2ccccc21	none
Cc1cccc(-c2cc3nc4c(c(NCc5ccco5)n3n2)CCCC4)c1	Cycloheximide cs 56.9, Shiga inhibitor 126.5
COc1cc(/C=N/OCC(=O)Nc2cc(C)on2)ccc1OCc1ccccc1	Cycloheximide cs 18, Shiga inhibitor 104
O=C(Nc1ccccc1Cl)OCc1cncs1	Cycloheximide cs 17
COc1ccc(-n2nc(C(=O)NCC(=O)N3CCN(c4ccc(F)cc4)CC3)c3ccccc3c2=O)c(OC)c1	Cycloheximide cs 16
Cn1cc([N+](=O)[O-])c(C(=O)N/N=C/c2ccc3c(c2)OCO3)n1	Cycloheximide cs 20, Shiga inhibitor 43
CCC(=O)Nc1ccccc1C(=O)OCC(=O)c1ccc2ccccc2c1	none
COc1cccc(-c2nc(CS(=O)(=O)CC(=O)NCc3ccc(C)cc3)c(C)o2)c1	none (no result: LmPK inhibitor, Giardia FBPA inh, Cycloheximide cs, RE007 growth inh, Shiga inhibitor)
Cc1ccc(NC(=O)CSc2nc3c(oc4ccccc43)c(=O)n2Cc2ccco2)cc1F	none (no result: LmPK inhibitor, Giardia FBPA inh, Cycloheximide cs, RE007 growth inh, Shiga inhibitor)
CCOc1ccc(C(=O)NC2CC(=O)N(c3ccc(C)cc3)C2)cc1OCC (configuration not stated)	none (no result: LmPK inhibitor, Giardia FBPA inh, Cycloheximide cs, RE007 growth inh, Shiga inhibitor)
Cc1ccc2sc(NC(=O)CN3C(=O)c4ccccc4C3=O)nc2c1C	none
CCOC(=O)C1C(=O)C=C(Nc2ccccc2F)CC1c1ccccc1 (configuration not stated)	Cycloheximide cs 46, Shiga inhibitor 54
Cc1nnc(NC(=O)C2CC(=O)N(C(C)c3ccccc3)C2)s1 (configuration not stated)	none (no result: Giardia FBPA inh)
CCc1ccc2[nH]c(=O)c(C(c3nnnn3CCOC)N3CCN(c4ccc(F)cc4)CC3)cc2c1 (configuration not stated)	none
O=c1[nH]c(SCCOc2ccccc2F)nc2ccccc12	Cycloheximide cs 33, Shiga inhibitor 61
Cc1[nH]n(-c2ccccc2)c(=O)c1C(C[N+](=O)[O-])c1ccc(Cl)cc1 (configuration not stated)	Giardia FBPA inh inconclusive, RE007 growth inh 28.2µM
CCNC(=O)C1CCCN(C(=O)c2ccc(F)c(Cl)c2)CC1 (configuration not stated)	none (no result: LmPK inhibitor, Giardia FBPA inh, Cycloheximide cs, Shiga inhibitor)
CCOC(=O)Cc1csc(NC(=O)Cc2ccccc2)n1	none
COc1ccccc1C(=O)NNC(=O)c1cccc(O)c1	Cycloheximide cs 23.4
OC1CCCN(c2c3c(nc4cc(-c5cccc(F)c5)nn24)CCCC3)C1 (configuration not stated)	Cycloheximide cs 56.5, Shiga inhibitor 79.7
CC(=O)c1sc(NC(=O)c2ccc(Cl)cc2)nc1C	Cycloheximide cs 30, Shiga inhibitor 71
CC(C)(C)c1ccc(C(=O)NCCOc2ccccc2)cc1	Cycloheximide cs 26
COc1ccc(C(=O)NCCc2cn3ccccc3n2)cc1	Shiga inhibitor 43
COc1ccccc1NC(=O)c1cc(N)cc(C(=O)Nc2ccccc2OC)c1	none (no result: LmPK inhibitor, Giardia FBPA inh, Cycloheximide cs, Shiga inhibitor)
C[C@H](CO)N1C[C@H](C)[C@@H](CN(C)S(=O)(=O)c2ccc(Oc3ccccc3)nc2)OCc2cn(nn2)CCCC1=O	none (no result: LmPK inhibitor, Giardia FBPA inh, Cycloheximide cs, Shiga inhibitor)
O=C(NCCc1ccccc1)c1c(F)cccc1F	Cycloheximide cs 39.1, Shiga inhibitor 99.1
COc1ccc(C(=O)n2nc(-c3ccccc3)nc2SC)cc1	none
O=C(NC1CCCC1)C(C1CC1)n1c(-c2ccccn2)nc2ccccc21 (configuration not stated)	none (no result: LmPK inhibitor, Giardia FBPA inh, Tb PYK inh, Cycloheximide cs, Shiga inhibitor)
CN(C)/C=C/C(=O)c1cccc(Oc2ncccn2)c1	none
COc1ccc(C2C(C(=O)c3cccs3)=C(O)C(=O)N2c2cccc(C)n2)cc1 (configuration not stated)	none
O=C1/C(=C/c2ccccc2F)SC(=S)N1CC(=O)N1CCCCC1c1cccnc1 (configuration not stated)	none (no result: Giardia FBPA inh)
CN(C)C(CNC(=O)CNC(=O)c1ccc2ccccc2c1)c1ccccc1 (configuration not stated)	none
COc1ccc(-c2cnc(NCc3ccc(C)cc3)n2C)cc1	none (no result: LmPK inhibitor, Giardia FBPA inh, Cycloheximide cs, RE007 growth inh, Shiga inhibitor)
O=C(CN1C(=O)NC2(CCCC2)C1=O)Nc1cc(S(=O)(=O)N2CCOCC2)ccc1OCC(F)(F)F	none
O=C(Nc1ccc2nc3n(c(=O)c2c1)CCCCC3)c1c(F)ccc([N+](=O)[O-])c1F	Cycloheximide cs 92, Shiga inhibitor 89 (no result: Giardia FBPA inh)
COc1cc(C(=O)NCCc2cn3ccccc3n2)cc(OC)c1OC	none
Nc1nc(-c2cccnc2)nn1C(=O)c1ccc(Cl)cc1	none
Cn1c2ccccc2c2cc(C(=O)N3CCN(CCO)CC3)sc21	Cycloheximide cs 14
COc1ccc(CCN2CC(C(=O)OCc3ccccc3Cl)CC2=O)cc1OC (configuration not stated)	none (no result: LmPK inhibitor, Giardia FBPA inh, Cycloheximide cs, Shiga inhibitor)
CCCn1c(SCc2nc(-c3ccccc3C)no2)nnc1-c1ccc(Cl)cc1	none (no result: LmPK inhibitor, Giardia FBPA inh, Cycloheximide cs, RE007 growth inh, Shiga inhibitor)
c1ccc(-c2noc(CCC3CCCC3)n2)cc1	Cycloheximide cs 20
CCCCN(C)C(=O)CCC(=O)Nc1ccc2nc(N3CCOCC3)cc(C)c2c1	Cycloheximide cs 29
O=C(N/N=C/c1ccc(N2CCOCC2)cc1)c1cccs1	LmPK inhibitor inconclusive, Cycloheximide cs 39.2, Shiga inhibitor 78.9
COc1ccccc1N1C(=O)c2ccc(C(=O)Nc3ccccc3O)cc2C1=O	Cycloheximide cs 11
COCCOC(=O)c1c(C)n(S(=O)(=O)c2ccc(C)cc2)c2ccc(NS(=O)(=O)c3ccc(C)cc3)cc12	none (no result: LmPK inhibitor, Giardia FBPA inh, Cycloheximide cs, RE007 growth inh, Shiga inhibitor)
O=C(Oc1ccccc1)n1c(=S)oc2ccccc21	Giardia FBPA inh inconclusive
COc1cc(C(=O)N=c2sc3c(C)ccc(OC)c3n2C)cc(OC)c1OC	none
c1coc(-c2nc(-c3ccncc3)no2)c1	LmPK inhibitor 22.4µM, Cycloheximide cs 48.8, Shiga inhibitor 71.2
CC1=CC(=O)C2=C(C)CC[C@H]3[C@H](C)C(=O)O[C@@H]3C12 (some centres not stated)	none (no result: LmPK inhibitor, Tb PYK inh, RE007 growth inh)
Cc1ccc(NC(=O)NC(=O)N(c2ccccc2)S(C)(=O)=O)cc1	Cycloheximide cs 27, Shiga inhibitor 50
COc1ccc(/C=N/NC(=S)Nc2ccccc2)cc1COc1ccc(F)cc1F	none
NC(=S)Nc1cccc2cccnc12	none
COc1ccc(C2CC(=O)N(C)c3ccccc3S2)cc1OC (configuration not stated)	Cycloheximide cs 57, Shiga inhibitor 149
O=C(NNC(=S)Nc1ccc(Br)cc1)c1cccnc1	Cycloheximide cs 18
C/C(=N\NC(=O)c1cccc(S(=O)(=O)N2CCCC2)c1)c1cccs1	Cycloheximide cs 19, Shiga inhibitor 50
